Bioassay records: PubChem, several laboratories
The list is not random: actives were taken first. Their share in the collection is about 1.2%.
Sa ugtP lethal – growth inhibition of ugtP-null S. aureus, primary screen, RN4220 ugtP deletion, OD600; actives 0.54% (n = 330,000); growth inhibition, % (no concentration beside the values); AID 1259309, 2017; 16 h; in the data active = growth inhibition above about 68%
Sa RN4220 lethal – growth inhibition of S. aureus RN4220, primary screen, OD600; AID 1259311, 2017; inhibition, % (no concentration beside the values); 16 h; actives 0.33% (n = 330,000); in the data active = inhibition above about 85%
BJeLR viability – MLPCN primary cell-based screen for lethality selective to Ras in HRASV12 cells. BJeLR (HRASV12) viability, CellTiter-Glo ATP luminescence, 48 h. inhibition, % (test concentration not listed). actives 0.17% (n = 300,000); in the data active = inhibition above about 50%
SSB-PriA inh – inhibitors of Klebsiella pneumoniae PriA binding to SSB C-terminal tail, primary screen, biochemical, AlphaScreen | PriA–SSB C-terminal tail interaction (Klebsiella pneumoniae) | AlphaScreen SSBct-PriA binding, biotinylated peptide | inhibition, % at 33 µM | actives 0.6% (n = 430,000) | AID 1272365, 2023; in the data active = inhibition mostly above about 37%, no sharp cut-off; inactive = mostly below about 20%
MazEF act – activators of E. coli MazEF toxin-antitoxin RNase, primary screen, biochemical, fluorescence, uHTS; FAM/BHQ RNA-DNA oligo cleavage fluorescence, 5 h; AID 504720, 2011; Endoribonuclease toxin MazF (Escherichia coli (strain K12)), P0AE70; activation, % at 20 µM; actives 0.32% (n = 350,000); in the data active = activation above about 50%
Target sequence (P0AE70 whole entry, looked up): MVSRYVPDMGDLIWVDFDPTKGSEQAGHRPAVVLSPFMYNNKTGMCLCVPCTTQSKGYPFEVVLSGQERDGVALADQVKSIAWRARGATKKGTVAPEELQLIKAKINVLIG
Large screens that a line does not name were inactive; ! = a repeat was not active.

CC1OC(n2cc(F)c(=O)[nH]c2=O)C(O)C1O (stereo unspecified)	Sa ugtP lethal 97 (no result: BJeLR viability, SSB-PriA inh, MazEF act)
CC(C)[C@H](NC(=O)c1ccccc1)C(=O)OCC(=O)N1CCCCCC1	none
COCCN1CCCc2ccc(NS(=O)(=O)c3cc(Cl)ccc3C)cc21	SSB-PriA inh 57 (no result: Sa ugtP lethal, Sa RN4220 lethal, BJeLR viability, MazEF act)
NC1=NCC(Cc2ccc(O)cc2)N1CCCCC1CCCCC1 (stereo unspecified)	Sa ugtP lethal 100, Sa RN4220 lethal 101 (no result: BJeLR viability, SSB-PriA inh, MazEF act)
CC(N)C(=O)Nc1nc(-c2ccccn2)cs1 (stereo unspecified)	none (no result: Sa ugtP lethal, Sa RN4220 lethal, BJeLR viability, MazEF act)
Cc1cc(C)cc(NC(=O)c2cc3c(=O)n4ccccc4nc3s2)c1	MazEF act 70 (no result: Sa ugtP lethal, Sa RN4220 lethal)
COc1ccc(-c2csc(Nc3ccc(S(=O)(=O)Nc4cc(OC)nc(OC)n4)cc3)n2)cc1	none
CO/N=C/CC(=O)c1ccc(-c2ccccc2)cc1	none (no result: Sa ugtP lethal, Sa RN4220 lethal, SSB-PriA inh)
OCCN1CCN(c2nc(-c3ccccc3)c3cc(Cl)ccc3n2)CC1	none
COc1ccc(Nc2cc(C)nc(Nc3ccc(NS(=O)(=O)c4cc(C(C)(C)C)ccc4OC)cc3)n2)cc1	SSB-PriA inh 43 (no result: Sa ugtP lethal, Sa RN4220 lethal, BJeLR viability, MazEF act)
CCN(CC)c1ccc(/C=N/NC(=O)c2ccco2)c(O)c1	BJeLR viability 58 (no result: Sa ugtP lethal, Sa RN4220 lethal, SSB-PriA inh)
Cc1cccc(-n2cc(CN(C)Cc3nccn3C)c(-c3cccc(F)c3)n2)c1	SSB-PriA inh 39
COc1ccc(OC)c2sc(N(CCCn3ccnc3)C(=O)c3ccco3)nc12	SSB-PriA inh 59 (no result: Sa ugtP lethal, Sa RN4220 lethal, BJeLR viability, MazEF act)
Cc1cccc(C(=O)N[C@H](C(=O)Nc2nc(C)cs2)C(C)C)c1	none
CC(Oc1ccc(C#N)cc1)C(=O)Nc1nc(-c2ccccn2)cs1 (stereo unspecified)	SSB-PriA inh 109 (no result: Sa ugtP lethal, Sa RN4220 lethal, BJeLR viability, MazEF act)
O=C1/C(=C/c2ccc3c(c2)OCO3)SC(=S)N1CCC(=O)N(CCO)c1ccccc1	MazEF act 77 (no result: Sa ugtP lethal, Sa RN4220 lethal, BJeLR viability, SSB-PriA inh)
Cc1ccc(O)c(C2=NNC(c3ccc(Cl)cc3)C2)c1 (stereo unspecified)	none
Cc1ccc(-c2nc(N)sc2-c2ccccc2)cc1C	Sa ugtP lethal 96
c1ccc(-c2nc(NC3CCCC3)c3ccccc3n2)nc1	SSB-PriA inh 120 (no result: Sa ugtP lethal, Sa RN4220 lethal, BJeLR viability, MazEF act)
Cc1cc(C)c(C)c(S(=O)(=O)Nc2ccc(C(=O)N3CCCC3)cc2)c1C	none
O=C1NCCCC1C(=O)N/N=C/c1cc([N+](=O)[O-])ccc1O (stereo unspecified)	none (no result: Sa ugtP lethal, Sa RN4220 lethal, SSB-PriA inh)
Cc1cc(-n2nnc3ccccc32)nc2ccccc12	none
CC(=O)N1c2ccc([N+](=O)[O-])cc2NC(=O)CC1C (stereo unspecified)	none
Cc1nc2ccccc2c(=O)n1NC(=O)c1ccc([N+](=O)[O-])cc1Cl	none
O=C(NCCc1cn2ccccc2n1)c1cc(COc2ccc3ncccc3c2)on1	none
CSC(=NC#N)N1CCN(c2c(C)cccc2C)CC1	none
O=C(NCCCN1CCOCC1)c1cc(-c2cccc(Br)c2)nc2ccccc12	none
CC(C)c1ccccc1-n1cc[nH]c1=S	none
NC1=NCC(Cc2ccc(O)cc2)N1CCc1cccc2ccccc12 (stereo unspecified)	Sa ugtP lethal 100! (no result: BJeLR viability, SSB-PriA inh, MazEF act)
Cc1[nH]c2ccc(OC(F)(F)F)cc2c1CCNCc1cccc([N+](=O)[O-])c1	none
CCCNc1nc(SCC)nc2c1cnn2CCNC(=O)c1c(-c2ccccc2Cl)noc1C	SSB-PriA inh 88 (no result: Sa ugtP lethal, Sa RN4220 lethal, BJeLR viability, MazEF act)
CCCCN1C(N)=NCC1Cc1ccc(O)cc1 (stereo unspecified)	none (no result: BJeLR viability, SSB-PriA inh, MazEF act)
COC(=O)c1nc(-c2ccc3c(n2)C(=O)C(N)=C(OC)C3=O)c(N)c(-c2ccc(OC)c(OC)c2O)c1C	BJeLR viability 64.4
COCCN1CCCc2ccc(NS(=O)(=O)c3ccc(OC)cc3)cc21	none (no result: Sa ugtP lethal, Sa RN4220 lethal, BJeLR viability, MazEF act)
CC(C)[C@@H]1CN=C(N)N1C[C@@H]1CCCN1C[C@H](C)N1C[C@@H](Cc2ccccc2)N(CCc2ccc(Cl)c(Cl)c2)C1=N	Sa ugtP lethal 100, Sa RN4220 lethal 101 (no result: BJeLR viability)
CCOC(=O)c1c(CSC(=N)N)n(-c2ccc(Br)cc2)c2cc(Br)c(OC(C)=O)cc12	none (no result: BJeLR viability)
CCOc1cccc(CNCCc2c(C)[nH]c3ccc(OC(F)(F)F)cc23)c1O	MazEF act 52 (no result: Sa ugtP lethal, Sa RN4220 lethal)
CC(OC(=O)c1oc2ccccc2c1CSC1CCCCC1)C(=O)NC(N)=O (stereo unspecified)	Sa ugtP lethal 99
CC(Oc1ccc(Br)cc1)C(=O)Nc1nc(-c2ccccn2)cs1 (stereo unspecified)	none (no result: Sa ugtP lethal, Sa RN4220 lethal)
